# Experimental data from ChEMBL document CHEMBL2218924, “A broad activity screen in support of a chemogenomic map for kinase signalling research and drug discovery” (Biochem J, 2013).
# How the values were obtained:
# [1] = target: T1, Protein kinase C epsilon type (Homo sapiens) (UniProt Q02156); settings: at 1 µM
# T1 sequence (whole entry): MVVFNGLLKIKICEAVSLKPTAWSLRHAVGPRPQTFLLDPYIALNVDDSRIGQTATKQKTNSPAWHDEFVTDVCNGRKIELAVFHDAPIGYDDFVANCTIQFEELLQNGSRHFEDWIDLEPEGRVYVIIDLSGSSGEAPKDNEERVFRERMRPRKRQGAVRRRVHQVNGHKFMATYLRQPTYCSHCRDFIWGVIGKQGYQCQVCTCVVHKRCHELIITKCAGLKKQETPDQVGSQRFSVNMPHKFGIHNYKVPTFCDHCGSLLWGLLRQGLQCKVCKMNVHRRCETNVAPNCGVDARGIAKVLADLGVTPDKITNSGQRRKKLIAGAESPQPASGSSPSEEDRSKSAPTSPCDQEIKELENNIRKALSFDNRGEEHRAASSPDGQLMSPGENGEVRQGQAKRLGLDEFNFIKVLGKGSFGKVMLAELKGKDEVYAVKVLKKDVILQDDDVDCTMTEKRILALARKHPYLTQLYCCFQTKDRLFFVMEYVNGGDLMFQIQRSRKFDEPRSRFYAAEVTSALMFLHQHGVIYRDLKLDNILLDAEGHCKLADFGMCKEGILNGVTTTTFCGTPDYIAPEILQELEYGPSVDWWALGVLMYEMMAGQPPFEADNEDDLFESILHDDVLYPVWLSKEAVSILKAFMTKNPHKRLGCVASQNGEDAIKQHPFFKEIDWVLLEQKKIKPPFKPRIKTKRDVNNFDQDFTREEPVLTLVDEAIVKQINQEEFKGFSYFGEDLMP
# [2] = target: T1, Protein kinase C epsilon type (Homo sapiens); settings: at 10 µM
SMILES,residual activity [1],residual activity [2]
Cc1cc(C)c(/C=C2\C(=O)Nc3ccccc32)[nH]1,82%,–
COc1ccc(Cl)cc1NC(=O)Nc1cc(C)nc2ccccc12,82%,97%
CC(C)c1nn(-c2c(Cl)cccc2Cl)c2nc(Cc3ccc(OCCO)cc3)[nH]c(=O)c12,99%,82%
CSc1nc(-c2ccc(F)cc2)c(-c2ccnc(NC(C)c3ccccc3)c2)[nH]1 (configuration not stated),125%,101%
COc1ccc(-c2cnc3c(-c4ccsc4)cnn3c2)cc1,86%,100%
O=C1NC(=O)C(c2c[nH]c3ccccc23)=C1c1c[nH]c2ccccc12,63%,21%
O=C1NC(=O)C(c2cn(CCCn3ccnc3)c3ccccc23)=C1Nc1ccccc1,21%,3%
O=S(=O)(c1cccc2cnccc12)N1CCCNCC1,–,69%
CN(C)S(=O)(=O)c1ccc2c(c1)/C(=C/c1cc3c([nH]1)CCCC3)C(=O)N2,98%,85%
O=C(Nc1nc2ccccc2n1CCN1CCOCC1)c1cccc([N+](=O)[O-])c1,86%,102%
NC(=O)Nc1sc(-c2ccc(F)cc2)cc1C(N)=O,102%,94%
COc1cc2nccc(Oc3ccc(NC(=S)NC(=O)c4ccccc4C)cc3)c2cc1OC,85%,88%
CCCC(=O)Oc1ccc2[nH]c(C(=O)c3cc4ccccc4[nH]3)cc2c1,85%,93%
CC(C)N(CCC(=O)c1ccc2ccccc2c1)Cc1ccccc1,83%,–
O=c1cc(N2CCNCC2)oc2c(-c3ccccc3)cccc12,93%,98%
O=C(NC(NC(=S)Nc1ccc(F)c([N+](=O)[O-])c1)C(Cl)(Cl)Cl)C(c1ccccc1)c1ccccc1 (configuration not stated),84%,96%
O=C1NC(=O)c2c1c1c3ccccc3[nH]c1n1cncc21,105%,94%

SMILES,residual activity [1],residual activity [2]
COc1ccc2c(c1)c(C1=C(c3c[nH]c4ccccc34)C(=O)NC1=O)cn2CCCN(C)C,3%,0%
Nc1ncnc2c1c(-c1ccc(Oc3ccccc3)cc1)cn2C1CCCC1,84%,84%
CC(C)(C)n1nc(Cc2cccc3ccccc23)c2c(N)ncnc21,91%,100%
Nc1ncnc2c1cnn2-c1ccccc1,80%,101%
CCOC(=O)c1c(C)[nH]c(/C=C2\C(=O)Nc3ccccc32)c1C,83%,88%
O=C(c1ccccc1)c1ccc(N2CCOCC2)cc1O,89%,95%
O=C(O)/C=C/c1cc(Br)c(Br)c(Br)c1Br,104%,102%
Cn1sc(=O)n(Cc2ccccc2)c1=O,88%,11%
Nc1ncnc2[nH]nc(Nc3ccc(F)cc3)c12,123%,112%
CC(C)[C@H](CO)Nc1nc(Nc2cc(N)cc(Cl)c2)c2ncn(C(C)C)c2n1,100%,98%
Oc1cccc(-c2nc(N3CCOCC3)c3oc4ncccc4c3n2)c1,91%,99%
NCCNc1ncc(C(N)=O)c(Nc2cccc(C(F)(F)F)c2)n1,77%,62%
O=C1Nc2ccc(Cl)cc2/C1=C/c1cc(Cl)c(O)c(Cl)c1,87%,97%
O=S(=O)(NCCNC/C=C/c1ccc(Br)cc1)c1cccc2cnccc12,–,76%
O=c1cc(N2CCOCC2)oc2c1ccc1ccccc12,87%,87%
O=C1C(Cl)=C(N2C(=O)CCC2=O)C(=O)c2ccccc21,90%,26%
